# Results published in PubChem BioAssay AID2451 (National Center for Advancing Translational Sciences (NCATS), 2010).
# Hit rate of the full screen: of about 290,000 compounds, about 2,100 (0.72%) were called active. About 4% were inconclusive and are not listed. Many of the other results were omitted from the sample, so actives are more common in it than they were. A number with no mark means an inactive call. The call rests on the fitted dose curve; in most records, active means well fitted inhibition curve with a large enough effect; inconclusive means small, poorly fitted or top-dose-only effect, or effect the other way; inactive means flat fitted curve, though single readings scatter.
# Target: Fructose-bisphosphate aldolase (Giardia intestinalis (strain ATCC 50803 / WB clone C6)) (UniProt A8B2U2)
# Assay: qHTS Assay for Inhibitors of Fructose-1,6-bisphosphate Aldolase from Giardia Lamblia; further: nearly all actives have a fitted effect of over 55% in size
# Details: purified Giardia FBPA; series mostly up to 59.6 µM; activity, negative = inhibition: at the top concentration
# Procedure, shortened: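 Giardia FBPA (40 nM reagent) was preincubated 10 min at RT with compound (up to 57.5 uM final), then substrate plus GAPDH/TPI/NAD/arsenate coupling system with diaphorase/resazurin was added; resorufin fluorescence (525/598 nm) was read after 20 min.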
# On the % scale 0 is the no-effect control and ±100 the full control effect; potency means the concentration at half of the fitted maximal effect.
# Sequence of Fructose-bisphosphate aldolase (Giardia intestinalis (strain ATCC 50803 / WB clone C6)) (A8B2U2 whole entry, looked up): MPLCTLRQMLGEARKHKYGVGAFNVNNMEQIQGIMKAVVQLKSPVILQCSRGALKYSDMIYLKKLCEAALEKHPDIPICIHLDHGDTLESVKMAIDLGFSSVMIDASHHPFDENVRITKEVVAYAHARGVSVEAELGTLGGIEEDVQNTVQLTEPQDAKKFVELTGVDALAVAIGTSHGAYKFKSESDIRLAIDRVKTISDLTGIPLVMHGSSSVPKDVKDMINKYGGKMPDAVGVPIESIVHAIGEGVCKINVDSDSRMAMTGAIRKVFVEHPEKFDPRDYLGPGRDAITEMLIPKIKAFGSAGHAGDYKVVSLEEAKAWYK
SMILES,"activity, negative = inhibition [%]",Potency
CCn1c(SCC(=O)N/N=C/c2ccccc2OCC(=O)O)nnc1-c1ccc(C(C)(C)C)cc1,-14,–
Cc1cc(NC(=O)CCN2CCN(Cc3ccccc3)CC2)ccc1Br,-20.8,–
CCNC(=O)CC1C(=O)N(c2ccc(OC)cc2)C(=O)N1CCOC (stereo not given),-9.69,–
Cc1ccc(C)c(N2CCN(S(=O)(=O)c3c(C)[nH]c(C)c3C(=O)N3CCCC3)CC2)c1,6.26,–
Cc1cc(OCCN2CCCC2)ccc1C(C)C,-14.5,–
COc1c(O)c2c(=O)cc(OC)c3c4c(OC)cc(=O)c5c(O)c(OC)c6c(c(c1C[C@@](C)(O)[C@H]6C(C)=O)c23)c54,-22.3,–
Cc1nc2cc(C(F)(F)F)ccc2n1CCNc1nc(-c2cc(Cl)c(N)c(Cl)c2)cs1,-7.4,–
CNC(=S)NNC(=O)c1cccn(Cc2ccccc2)c1=O,1.08,–
N#CC1=C(N)Oc2n[nH]c(CSc3ccccc3)c2C12C(=O)Nc1ccccc12 (stereo not given),-8.13,–
Cc1noc(C)c1CCC(=O)N1CCCC(CO)(Cc2ccccc2)C1 (stereo not given),-4.45,–
Cc1csc(NC(=O)CN2CCCCCC2)n1,–,22.3 µM (active)
CCN1C(=O)c2cccc3c(N)ccc1c23,–,0.354 µM (active)
CC(C)CC(=O)N1CCN(Cc2cccc(Cl)c2)CC1,-21.7,–
O=c1c(O)c(Br)ccc2c(Br)c(O)c(O)c(O)c12,–,11.2 µM (active)
CN1CCCc2cc(C#N)c(=O)[nH]c21,–,9.98 µM (active)
CCc1ccc(NC(=O)C(=O)NNC(=O)c2cccs2)cc1,-2.46,–
Cc1ccc(C(=O)O/N=C(\N)c2ccccn2)cc1Cl,16.7,–
C=CCOc1ccccc1/C=N/NC(=O)Cc1ccccc1,9.96,–
CCOC(=O)c1c(-c2ccccc2)oc2cc(Br)c(O)c(C=O)c12,-9.36,–
O=C(Nc1nnc(-c2ccco2)o1)c1ccc(S(=O)(=O)N2CCOCC2)cc1,–,17.7 µM (active)
Fc1ccc(-c2ccc(NCCN3CCOCC3)nn2)cc1,-1.31,–
CC(=O)c1ccc(NC(=O)CCc2nnc3ccc(NCc4ccco4)nn23)cc1,14.7,–
CC(NC(=S)NNS(=O)(=O)c1ccc(C(C)(C)C)cc1)c1ccccc1 (stereo not given),-2.32,–
COc1ccc(-c2csc(Nc3ccccn3)n2)cc1,-13.5,–

SMILES,"activity, negative = inhibition [%]",Potency
Cc1ccc(S(=O)(=O)NNC(=S)NC(C)(C)C)cc1,–,11.2 µM (active)
Cc1cc(S(=O)(=O)c2cc3ccc(O)c(C)c3oc2=O)ccc1F,9.55,–
O=C(NCCN1CCN(C(=O)c2cccc([N+](=O)[O-])c2)CC1)C(=O)NCc1ccc(Cl)cc1,6.63,–
CC(=O)N(C1=C(Cl)C(=O)c2ccccc2C1=O)c1ccc(C(=O)O)cc1,–,2.24 µM (active)
COc1ccc(C(=O)NNS(=O)(=O)c2ccc(C)cc2)cc1,-0.057,–
CCOC(=O)C1CCN(C(=O)COc2cccc3ccccc23)CC1,-2.04,–
O=S(=O)(c1ccc(NC(=S)NN=C(C2CC2)C2CC2)cc1)N1CCOCC1,–,7.06 µM (active)
CCOc1ccc(-n2c(SCC(=O)Nc3cc(C(=O)O)ccc3Cl)nc3ccccc3c2=O)cc1,14.4,–
O=C(CCC(=O)n1ncc2ccccc21)NCc1ccccc1Cl,8.97,–
COc1ccc(Cl)cc1C(=O)NNC(=O)c1nc2nc(C)cc(C)n2n1,–,17.7 µM (active)
O=C(CN1C(=O)COc2ccccc21)Nc1ccc(F)cc1,–,5.61 µM (active)
Brc1ccc(OCCn2ccnc2)cc1,0.307,–
Cc1ccc(NC2(C#N)C(=O)Nc3ccccc32)cc1 (stereo not given),-29.3,–
COc1ccc(C(=O)NCCSc2ccccc2C)cc1,9.8,–
CN1CCN(S(=O)(=O)c2ccc(NC(=S)NC(=O)C3CC3)cc2)CC1,1.96,–
O=C(CCN1C(=O)COc2ccccc21)NCCCN1CCN(c2ccc(F)cc2)CC1,-0.235,–
Cn1nccc1C(=O)N1CCCC(C(=O)c2ccc(Oc3ccccc3)cc2)C1 (stereo not given),3.18,–
CC(C)(c1ccccc1)c1ccc(OCCN)cc1,0.0143,–
C=C(C)CNC(=S)N/N=C/c1ccccc1OCC(=O)O,–,17.7 µM (active)
CCCCc1cc(=O)oc2c(C)c(OCC(=O)N3CCC(C(N)=O)CC3)ccc12,10.7,–
CCc1ccc(S(=O)(=O)N/N=C\c2ccc([N+](=O)[O-])o2)cc1,-19.2,–
Cc1cc(C)nc(N/N=C/c2ccc([N+](=O)[O-])o2)n1,–,28.2 µM (active)
CC(=O)N[C@@H](C)C(=O)N1CCC(n2nccc2NC(=O)CCCc2ccccc2)CC1,-11.4,–
Cc1ccccc1OCC(=O)Nc1nnc(S(=O)(=O)N2CCCC2)s1,0.701,–

SMILES,"activity, negative = inhibition [%]",Potency
O=C(CN1CCN(Cc2ccccc2)CC1)Nc1ccc(F)c(F)c1,–,20 µM (active)
Cc1cc2[nH]ncc2cc1NC(=S)NC(=O)c1ccccc1,-10.8,–
NS(=O)(=O)c1ccc(N=Nc2c(O)[nH]c3ccc(Br)cc23)cc1,22.7,–
C=CCSc1nc2c(c(=O)[nH]c(=O)n2C)n1Cc1ccccc1,18.8,–
CC(C)NC(=O)C(=O)N/N=C/c1ccco1,-7.41,–
O=C(c1cc(C(=O)N2CCN(c3ccc(F)cc3)CC2)cc([N+](=O)[O-])c1)N1CCN(c2ccc(F)cc2)CC1,6.27,–
CCS(=O)(=O)c1cc([N+](=O)[O-])c(Sc2ccccc2N)s1,–,15.8 µM (active)
CN(C)CCCn1c(=O)n(Cc2ccccc2)c(=O)c2c3c(sc21)CCCCC3,3.4,–
CCOc1cc(C2/C(=C(/O)c3ccc(S(=O)(=O)N4CCCCC4)cc3)C(=O)C(=O)N2CCOC)ccc1O (stereo not given),20.3,–
CC(=O)Nc1cccc(Nc2nc(-c3cccs3)nc3ccccc23)c1,4.7,–
COc1ccc(CNc2nc3c(c(=O)[nH]c(=O)n3C)n2Cc2ccccc2)cc1,-2.3,–
Cn1nccc1/C=N\NC(=O)c1ccc(Cl)cc1,-7.24,–
COc1ccc(C)cc1N(CC(=O)N1CCCC1)S(=O)(=O)c1ccccc1,8.2,–
C=CCc1c(C)nc2cc(-c3ccccc3)[nH]n2c1=O,-20.9,–
O=C(CNC(=O)Cc1ccccc1)N=Nc1c(O)[nH]c2ccc(Br)cc12,-17.6,–
COCCN(C(=S)Nc1ccccc1OC)C1CCN(C(C)C)CC1,–,15.8 µM (active)
COc1ccc(CNC(=O)c2ccc(Br)s2)cc1OC,2.95,–
O=C(Nc1ccncc1)Nc1ccc(F)cc1,-7.88,–
Nc1ccccc1Sc1ccc(C(F)(F)F)cc1[N+](=O)[O-],-11.9,–
COc1ccc2oc(=O)c(C(=O)NCc3ccccn3)cc2c1,-15.7,–
Cc1ccc(/C=N/NC(=O)c2cc3ccccc3cc2O)o1,-19.7,–
CCOC(=O)CSc1nnc(NC(=O)c2cccc(S(=O)(=O)N3CCCCC3)c2)s1,8.02,–
